Reference: the supplement of paper PMC6411743
± gives the standard deviation of the averaged measurements. Of roughly 6,200 targets only a part is listed; those with the largest changes were picked by preference.

Compound: Nc1ncnc2c1ncn2[C@@H]1O[C@H](COP(=O)(O)OP(=O)(O)NP(=O)(O)O)[C@@H](O)[C@H]1O [adenylyl imidodiphosphate]
Assay: NP40-soluble protein abundance relative to vehicle (solubility fold change) (ratio); higher = more soluble protein in presence of AMP-PNP
Summary of the method: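 Jurkat crude lysate prepared with a Dounce homogeniser was treated at eight concentrations spanning 0.1 to 10 mM, 10 min at room temperature then 3 min at 37 °C. Solubilisation with 0.8% NP40 and benzonase and ultracentrifugation preceded TMT labelling of the supernatant for LC-MS/MS. Fold change against the detergent-processed vehicle was determined per replicate from vsn-normalised intensities, across three independent experiments.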

UniProt Q9H0S4, sequence (Q9H0S4 whole entry): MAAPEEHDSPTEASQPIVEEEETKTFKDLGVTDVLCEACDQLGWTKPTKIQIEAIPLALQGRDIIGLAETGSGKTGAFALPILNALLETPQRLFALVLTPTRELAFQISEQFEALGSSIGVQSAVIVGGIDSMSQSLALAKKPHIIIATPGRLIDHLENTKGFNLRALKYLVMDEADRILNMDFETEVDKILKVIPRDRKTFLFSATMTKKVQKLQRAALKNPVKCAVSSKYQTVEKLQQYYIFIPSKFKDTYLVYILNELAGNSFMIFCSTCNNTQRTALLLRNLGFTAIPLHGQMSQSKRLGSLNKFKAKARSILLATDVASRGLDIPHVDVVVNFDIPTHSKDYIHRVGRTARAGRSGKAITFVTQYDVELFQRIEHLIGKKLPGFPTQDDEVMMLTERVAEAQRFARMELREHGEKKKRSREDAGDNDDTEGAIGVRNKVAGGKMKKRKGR
UniProt Q9ULE6, sequence (Q9ULE6 whole entry): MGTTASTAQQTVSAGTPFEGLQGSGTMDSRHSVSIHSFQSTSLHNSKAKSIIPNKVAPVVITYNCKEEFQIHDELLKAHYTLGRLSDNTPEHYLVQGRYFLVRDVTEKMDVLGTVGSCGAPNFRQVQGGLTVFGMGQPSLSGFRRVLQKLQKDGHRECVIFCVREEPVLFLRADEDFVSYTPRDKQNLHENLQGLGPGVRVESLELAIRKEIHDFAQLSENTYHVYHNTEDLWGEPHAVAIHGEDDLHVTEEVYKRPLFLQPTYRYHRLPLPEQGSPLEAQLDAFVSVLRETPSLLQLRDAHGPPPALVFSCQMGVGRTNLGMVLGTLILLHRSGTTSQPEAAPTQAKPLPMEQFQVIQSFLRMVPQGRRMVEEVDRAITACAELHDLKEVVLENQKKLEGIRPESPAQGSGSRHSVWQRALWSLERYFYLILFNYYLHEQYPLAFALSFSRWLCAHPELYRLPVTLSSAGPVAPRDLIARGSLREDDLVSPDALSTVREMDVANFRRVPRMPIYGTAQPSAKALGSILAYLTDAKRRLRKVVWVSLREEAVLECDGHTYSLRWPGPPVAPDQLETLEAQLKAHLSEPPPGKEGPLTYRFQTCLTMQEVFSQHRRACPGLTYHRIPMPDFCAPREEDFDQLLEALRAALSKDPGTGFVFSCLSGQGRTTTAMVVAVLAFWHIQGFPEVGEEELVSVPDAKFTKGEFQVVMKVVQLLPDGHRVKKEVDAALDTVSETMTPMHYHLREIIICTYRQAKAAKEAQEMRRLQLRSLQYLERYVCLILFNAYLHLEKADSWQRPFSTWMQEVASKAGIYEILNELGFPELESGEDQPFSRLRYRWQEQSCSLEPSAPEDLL
UniProt Q9UKT4, sequence (Q9UKT4 whole entry): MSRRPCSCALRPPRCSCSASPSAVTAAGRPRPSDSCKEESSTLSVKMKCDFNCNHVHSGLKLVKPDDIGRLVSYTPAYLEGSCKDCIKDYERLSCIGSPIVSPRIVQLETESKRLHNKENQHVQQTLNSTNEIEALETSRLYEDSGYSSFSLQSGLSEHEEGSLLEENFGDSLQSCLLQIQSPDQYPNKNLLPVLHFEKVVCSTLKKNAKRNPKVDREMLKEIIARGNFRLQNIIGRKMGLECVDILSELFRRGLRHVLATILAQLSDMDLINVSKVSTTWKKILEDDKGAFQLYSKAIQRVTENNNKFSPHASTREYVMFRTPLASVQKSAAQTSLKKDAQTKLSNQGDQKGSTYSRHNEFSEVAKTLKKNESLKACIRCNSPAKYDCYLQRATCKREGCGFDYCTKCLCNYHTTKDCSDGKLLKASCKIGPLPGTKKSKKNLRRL
UniProt Q9Y520, sequence (Q9Y520 whole entry, one chain of several): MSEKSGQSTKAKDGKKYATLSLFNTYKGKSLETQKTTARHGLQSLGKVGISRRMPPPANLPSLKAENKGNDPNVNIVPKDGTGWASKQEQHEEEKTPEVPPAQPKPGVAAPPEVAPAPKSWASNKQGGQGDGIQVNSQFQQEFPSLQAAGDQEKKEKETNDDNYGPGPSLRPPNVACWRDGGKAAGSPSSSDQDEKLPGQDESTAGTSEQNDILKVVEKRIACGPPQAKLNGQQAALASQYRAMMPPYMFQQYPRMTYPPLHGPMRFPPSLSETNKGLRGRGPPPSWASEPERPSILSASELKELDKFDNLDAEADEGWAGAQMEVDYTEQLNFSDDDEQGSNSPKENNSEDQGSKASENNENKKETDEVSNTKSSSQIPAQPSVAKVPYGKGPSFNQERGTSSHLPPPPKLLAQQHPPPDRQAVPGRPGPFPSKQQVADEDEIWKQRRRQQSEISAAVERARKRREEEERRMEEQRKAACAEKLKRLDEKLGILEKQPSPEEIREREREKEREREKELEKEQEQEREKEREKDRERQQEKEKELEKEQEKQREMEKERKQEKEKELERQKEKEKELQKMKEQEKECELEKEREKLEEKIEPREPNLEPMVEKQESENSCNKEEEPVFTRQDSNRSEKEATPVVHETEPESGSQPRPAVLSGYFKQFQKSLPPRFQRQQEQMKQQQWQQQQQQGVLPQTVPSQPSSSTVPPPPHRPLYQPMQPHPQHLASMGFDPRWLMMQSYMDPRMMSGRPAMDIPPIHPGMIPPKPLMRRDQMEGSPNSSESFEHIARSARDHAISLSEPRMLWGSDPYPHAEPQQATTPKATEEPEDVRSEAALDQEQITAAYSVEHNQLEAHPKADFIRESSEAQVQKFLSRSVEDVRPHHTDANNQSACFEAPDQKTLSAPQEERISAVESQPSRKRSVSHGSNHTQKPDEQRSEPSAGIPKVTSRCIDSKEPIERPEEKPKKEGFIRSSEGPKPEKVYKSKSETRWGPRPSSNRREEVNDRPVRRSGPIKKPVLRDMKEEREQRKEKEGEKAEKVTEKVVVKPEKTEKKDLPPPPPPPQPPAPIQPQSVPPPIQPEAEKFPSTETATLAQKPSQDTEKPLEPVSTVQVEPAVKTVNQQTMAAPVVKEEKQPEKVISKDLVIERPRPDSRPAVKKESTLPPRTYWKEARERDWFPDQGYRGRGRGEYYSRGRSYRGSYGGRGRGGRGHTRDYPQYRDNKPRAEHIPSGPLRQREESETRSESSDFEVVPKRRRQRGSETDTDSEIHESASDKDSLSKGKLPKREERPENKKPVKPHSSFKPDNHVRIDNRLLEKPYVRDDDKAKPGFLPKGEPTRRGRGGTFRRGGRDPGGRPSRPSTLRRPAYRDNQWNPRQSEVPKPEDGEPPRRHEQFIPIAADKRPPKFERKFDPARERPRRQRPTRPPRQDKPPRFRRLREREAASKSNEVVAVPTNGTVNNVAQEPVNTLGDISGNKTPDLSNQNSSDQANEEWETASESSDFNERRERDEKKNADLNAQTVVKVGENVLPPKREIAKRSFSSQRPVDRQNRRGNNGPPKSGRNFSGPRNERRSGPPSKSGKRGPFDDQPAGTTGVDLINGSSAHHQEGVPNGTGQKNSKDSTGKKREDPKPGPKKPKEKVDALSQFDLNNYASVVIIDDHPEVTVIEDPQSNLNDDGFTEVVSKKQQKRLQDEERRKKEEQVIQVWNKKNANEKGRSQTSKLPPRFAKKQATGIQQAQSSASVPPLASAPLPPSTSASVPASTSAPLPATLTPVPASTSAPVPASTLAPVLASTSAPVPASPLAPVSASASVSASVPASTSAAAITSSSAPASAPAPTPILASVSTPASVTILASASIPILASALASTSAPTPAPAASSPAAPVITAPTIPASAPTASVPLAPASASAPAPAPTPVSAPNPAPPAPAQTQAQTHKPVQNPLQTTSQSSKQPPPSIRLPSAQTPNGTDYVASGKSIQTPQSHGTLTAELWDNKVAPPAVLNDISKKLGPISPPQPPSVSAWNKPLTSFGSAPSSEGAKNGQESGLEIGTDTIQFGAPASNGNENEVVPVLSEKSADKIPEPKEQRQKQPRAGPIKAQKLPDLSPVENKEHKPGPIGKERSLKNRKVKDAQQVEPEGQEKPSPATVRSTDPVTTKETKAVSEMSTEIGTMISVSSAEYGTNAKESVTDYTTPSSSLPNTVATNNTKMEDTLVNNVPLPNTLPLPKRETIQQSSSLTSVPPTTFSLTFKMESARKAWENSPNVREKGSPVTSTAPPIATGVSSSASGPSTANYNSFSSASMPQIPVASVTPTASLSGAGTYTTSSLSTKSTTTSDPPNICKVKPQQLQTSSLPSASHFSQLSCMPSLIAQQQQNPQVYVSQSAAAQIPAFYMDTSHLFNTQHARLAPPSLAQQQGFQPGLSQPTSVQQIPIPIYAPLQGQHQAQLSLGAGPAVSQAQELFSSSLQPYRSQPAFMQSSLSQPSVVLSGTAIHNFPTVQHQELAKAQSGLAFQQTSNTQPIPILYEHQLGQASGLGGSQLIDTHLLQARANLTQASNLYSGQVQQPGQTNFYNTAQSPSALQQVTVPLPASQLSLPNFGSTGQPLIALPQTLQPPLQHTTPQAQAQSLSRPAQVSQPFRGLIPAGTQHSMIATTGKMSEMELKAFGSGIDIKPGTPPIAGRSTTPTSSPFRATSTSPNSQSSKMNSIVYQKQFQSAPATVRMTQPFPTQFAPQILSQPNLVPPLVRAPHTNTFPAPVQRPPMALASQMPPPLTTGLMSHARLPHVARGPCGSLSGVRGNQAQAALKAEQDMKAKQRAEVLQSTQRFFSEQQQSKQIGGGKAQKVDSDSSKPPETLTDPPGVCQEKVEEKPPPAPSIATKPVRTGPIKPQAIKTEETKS
UniProt Q9H8P0, sequence (Q9H8P0 whole entry, one chain of several): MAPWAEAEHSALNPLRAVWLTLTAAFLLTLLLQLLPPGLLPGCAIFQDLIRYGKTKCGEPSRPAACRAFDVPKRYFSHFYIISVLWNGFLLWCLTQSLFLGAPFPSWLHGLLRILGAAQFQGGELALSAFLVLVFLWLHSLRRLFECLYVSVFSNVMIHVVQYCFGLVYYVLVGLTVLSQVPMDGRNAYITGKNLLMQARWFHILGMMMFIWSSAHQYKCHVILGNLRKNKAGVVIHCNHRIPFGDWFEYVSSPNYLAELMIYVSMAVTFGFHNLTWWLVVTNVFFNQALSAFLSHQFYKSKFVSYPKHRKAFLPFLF

Target	NP40-soluble protein abundance (concentration: 1mM)	NP40-soluble protein abundance (concentration: 2mM)	NP40-soluble protein abundance (concentration: 4mM)	NP40-soluble protein abundance (concentration: 6mM)	NP40-soluble protein abundance (concentration: 8mM)	NP40-soluble protein abundance (concentration: 10mM)
POLR3F (UniProt Q9H1D9)	0.959 ± 0.035	0.97 ± 0.08	0.962 ± 0.042	1.04 ± 0.062	1.03 ± 0.077	1.02 ± 0.087
UniProt Q9Y2S0|Q9Y2S0-2|A0A0R4J2F3	1.03 ± 0.024	1.06 ± 0.053	1.08 ± 0.062	1.02 ± 0.018	1.03 ± 0.041	1.07 ± 0.036
UniProt Q9H0W9|Q9H0W9-2	0.99 ± 0.035	0.972 ± 0.036	0.973 ± 0.029	0.974 ± 0.012	0.949 ± 0.043	0.935 ± 0.037
UniProt Q9Y5V3|Q9Y5V3-2	1 ± 0.08	1 ± 0.059	0.937 ± 0.08	0.869 ± 0.077	0.81 ± 0.027	0.858 ± 0.048
CCDC115 (UniProt Q96NT0)	0.994 ± 0.046	1.01 ± 0.043	1.01 ± 0.035	1 ± 0.04	0.968 ± 0.06	0.992 ± 0.041
LSG1 (UniProt Q9H089)	0.993 ± 0.019	0.975 ± 0.033	0.987 ± 0.017	0.926 ± 0.03	0.927 ± 0.034	0.924 ± 0.013
WDR12 (UniProt Q9GZL7)	0.997 ± 0.017	0.928 ± 0.082	0.979 ± 0.011	1 ± 0.028	0.999 ± 0.016	0.94 ± 0.033
ISCU (UniProt Q9H1K1)	1.01 ± 0.039	1.06 ± 0.018	0.987 ± 0.043	0.969 ± 0.03	0.96 ± 0.054	0.958 ± 0.047
DDX18 (UniProt Q9NVP1)	1.03 ± 0.045	1.03 ± 0.013	1.16 ± 0.046	1.24 ± 0.075	1.35 ± 0.12	1.43 ± 0.15
UniProt Q9Y520|Q9Y520-5|Q9Y520-7|E7EPN9|Q9Y520-4	1.1 ± 0.013	1.2 ± 0.092	1.2 ± 0.05	1.25 ± 0.12	1.29 ± 0.14	1.41 ± 0.17
UniProt Q9NPB8|H0Y565	1.01 ± 0.017	1.05 ± 0.034	1.02 ± 0.015	0.999 ± 0.033	0.9977 ± 0.0075	1.02 ± 0.019
AMDHD2 (UniProt Q9Y303)	0.968 ± 0.016	0.923 ± 0.048	0.949 ± 0.024	0.954 ± 0.024	0.948 ± 0.02	0.922 ± 0.033
UniProt Q9H8P0|H0Y9P9	0.933 ± 0.084	0.9132 ± 0.0065	0.948 ± 0.063	0.999 ± 0.14	1.02 ± 0.12	1.05 ± 0.15
SORT1 (UniProt Q99523)	0.99 ± 0.034	1.05 ± 0.089	0.995 ± 0.063	1.03 ± 0.055	1.03 ± 0.036	1.03 ± 0.047
UniProt Q96K49|Q96K49-2	0.99 ± 0.013	1.01 ± 0.027	0.984 ± 0.026	0.9718 ± 0.005	0.9653 ± 0.0019	0.9716 ± 0.0066
UniProt Q9ULE6	0.981 ± 0.025	0.96 ± 0.013	1.01 ± 0.02	0.959 ± 0.027	0.957 ± 0.016	0.944 ± 0.025
UniProt Q96T76|Q96T76-8|Q96T76-9	0.964 ± 0.013	0.929 ± 0.082	0.972 ± 0.032	0.987 ± 0.036	1.002 ± 0.0053	0.9354 ± 0.0075
HECA (UniProt Q9UBI9)	0.969 ± 0.029	1 ± 0.017	1.02 ± 0.049	1.034 ± 0.0078	1.06 ± 0.046	1.04 ± 0.024
UniProt Q9NSG2|Q9NSG2-2|Q9NSG2-3	0.991 ± 0.028	0.991 ± 0.015	0.993 ± 0.011	0.955 ± 0.022	0.964 ± 0.031	0.968 ± 0.015
ATAD5 (UniProt Q96QE3)	1.03 ± 0.026	1.05 ± 0.046	1.08 ± 0.028	1.08 ± 0.031	1.08 ± 0.022	1.12 ± 0.045
UniProt Q9H0S4|Q9H0S4-2	0.994 ± 0.061	0.981 ± 0.022	1.11 ± 0.089	1.25 ± 0.12	1.39 ± 0.13	1.46 ± 0.14
UNK (UniProt Q9C0B0)	1.071 ± 0.0069	1.12 ± 0.056	1.11 ± 0.021	1.09 ± 0.072	1.1 ± 0.045	1.11 ± 0.033
UniProt Q9UL63|C9J7E8|Q9UL63-2	0.984 ± 0.065	0.968 ± 0.061	0.994 ± 0.041	0.937 ± 0.085	0.934 ± 0.092	0.922 ± 0.12
UniProt Q9NVI7-2	1.08 ± 0.075	1.05 ± 0.073	1.14 ± 0.18	1.29 ± 0.18	1.38 ± 0.24	1.44 ± 0.32
UniProt Q9H2H8|B8ZZ77|Q9H2H8-2	1.04 ± 0.038	1.04 ± 0.032	1.04 ± 0.017	0.998 ± 0.031	1.02 ± 0.018	1.03 ± 0.038
UniProt Q9UM21	1.02 ± 0.058	0.987 ± 0.034	0.981 ± 0.023	1 ± 0.071	1 ± 0.043	0.991 ± 0.023
MOV10 (UniProt Q9HCE1)	0.952 ± 0.027	0.867 ± 0.15	0.932 ± 0.09	0.938 ± 0.032	0.944 ± 0.08	0.889 ± 0.12
UniProt Q9UKT4|Q9UKT4-2	0.995 ± 0.029	1.03 ± 0.031	1.03 ± 0.072	1 ± 0.061	1.02 ± 0.092	1.02 ± 0.11
UniProt Q9Y462|Q9Y462-3	1 ± 0.032	1.02 ± 0.037	1.012 ± 0.0034	1.01 ± 0.036	1.024 ± 0.0028	1.02 ± 0.013
SIPA1 (UniProt Q96FS4)	1.01 ± 0.037	1.013 ± 0.003	1.03 ± 0.025	1.05 ± 0.029	1.03 ± 0.036	1.04 ± 0.02
